Measured values from the OligoGym collection.

Molecular target: FXN
Test: pooled miR-30 sensor sort-seq; sequence = guide strand
Conditions: shRNA
Also: reference of the scale not given here.

Sequence	sensor-assay potency score (higher = more potent)
TTGGTTTTTAAGGCTTTAGTGA	-0.944
ATCAAATAGACACTCTGCTTTT	-1.04
TTTGACATTCCAAATCTGGTTG	-0.256
TGGTCTCATCTAGAGAGCCTGG	-1.32
TAACGCTTAGGTCCACTGGATG	-1.46
TAGTCTTTCATAGGTGGTCTCA	-0.873
TTTTTGACATTCCAAATCTGGT	-1.15
TGCTTGTTGATCACATAGGTTC	-0.833
TTTAGTGAGCTCTGCGGCCAGC	-1.33

Molecular target: FXR1
Test: as above
Conditions: shRNA

Sequence	sensor-assay potency score (higher = more potent)
TTCATTTCTGGACATAAGCATC	-1.34
TTTCTTGAATAACTTTGCCATT	-1.55
TATACCTCTACTTCATCTCCTT	0.473
TATTAATCTTTTCTTCTCCTGG	-0.0994
TATTTTATAACACAGTAGGTGT	-0.648
TAAGCATCAACTTCGTACGAAT	-0.962
TGTCTCGATCATCTTCTCCTGC	0.196
TTGCTCTTGAATATACCTCTAC	-0.669
TTCAATCACATCTTTTGCCATT	-1.45
TTGAGCACAGAACTGATGGAGG	-0.647
TTATTTTCAAAAACAACTGTAA	-0.406
